In PubChem BioAssay AID1491 (National Center for Advancing Translational Sciences (NCATS), 2009):
“And” between values parts separate entries of the source, which are not always exact repeats. Equal entries are not always repeated. Results filed as inconclusive are left out. The source made the active and inactive calls. Calls follow the shape of the dose curve; as a rule, active = well fitted inhibition curve with a large enough effect in the main read-out, with a control signal flat; inconclusive = small, poorly fitted or top-dose-only effect, or a change in a side signal; inactive = flat fitted curve, though single readings scatter.

What follows are compounds tested against Neuropeptide S receptor (Homo sapiens) (UniProt Q6W5P4) (assay: Confirmation Concentration-Response Assay for Antagonists of the Neuropeptide S Receptor: cAMP Signal Transduction). Settings: CHO-NPSR cells, cAMP TR-FRET, antagonist mode; series mostly up to 22.3 µM; activity change, negative = inhibition: at the top concentration.
In short: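 LANCE TR-FRET cAMP read-out: 665/620 nm emission ratio, with the 620 nm donor channel also reported, after 2 h RT detection. Stably transfected CHO-NPSR cells got compound titrations and 100 nM NPS in stimulation reagent for 60 min at 37C. IC50 came from Hill fits.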
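For activity change, negative = inhibition in this document: 0% = DMSO with NPS and full inhibition = wells lacking NPS.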
Potency is read from the fitted curve at half-maximal effect.

Neuropeptide S receptor (Homo sapiens), sequence (Q6W5P4 whole entry, looked up): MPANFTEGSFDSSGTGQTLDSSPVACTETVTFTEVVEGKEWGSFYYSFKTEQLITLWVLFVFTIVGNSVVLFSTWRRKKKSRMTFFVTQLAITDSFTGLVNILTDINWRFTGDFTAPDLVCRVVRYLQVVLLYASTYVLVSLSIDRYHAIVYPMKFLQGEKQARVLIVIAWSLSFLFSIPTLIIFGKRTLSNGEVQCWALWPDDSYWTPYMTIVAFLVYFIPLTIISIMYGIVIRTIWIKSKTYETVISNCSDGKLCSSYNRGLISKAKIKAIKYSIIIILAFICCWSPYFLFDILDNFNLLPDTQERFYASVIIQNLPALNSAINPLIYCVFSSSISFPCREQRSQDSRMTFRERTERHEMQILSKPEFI

Structure (SMILES) | activity change, negative = inhibition | Potency
CCO[C@@H]1OC(C(=O)NCc2nc3ccccc3[nH]2)=C[C@H](c2ccc(C(F)(F)F)cc2)[C@H]1CCCO | -6.49% (inactive) | –
O=C(N1CCOCC1)C1(c2ccc(Cl)cc2)CCCC1 | 19.5% (inactive) | –
C/C(=N\Nc1ncc(Cl)cc1Cl)c1ccccn1 | – | 5.62 µM (active)
CCC(C)(C)NC(=O)Cc1ccc(C)cc1 | 11.3% (inactive) | –
COc1ccccc1-c1nnc(SC2CCc3ccccc3NC2=O)s1 (stereo not drawn) | -30% (inactive) | –
COc1ccc(OC)c(C2C(C(=O)Nc3nc4ccccc4s3)=C(C)NC3=C2C(=O)CCC3)c1 (stereo not drawn) | – | 2.82 µM (active)
Cc1ccc(/C=C2\SC(=S)N(CC(=O)Nc3ncc(Cc4ccccc4Cl)s3)C2=O)cc1 | -2.64% (inactive) | –
CN(C)c1nc(=Nc2cccc(Cl)c2)ss1 | -8.2% (inactive) | –
C=C1C(=O)C=C2CN(C(=O)c3ccccc3)[C@@](Cc3ccc(F)cc3)(C(=O)OC)[C@@H]12 | – | 3.98 µM (active)
CCC(C)n1c(=O)c(C(=O)Nc2ccccc2S(N)(=O)=O)c(O)c2ccccc21 (stereo not drawn) | -13.3% [at 47.8 µM] (inactive) | –
CN(CC(=O)NCc1ccc(F)cc1)S(=O)(=O)c1cccc2nsnc12 | 7.19% (inactive) | –
CCOC(=O)CCC(=O)Nc1ncnc2c1C(c1ccccc1)c1c(ccc3ccccc13)O2 (stereo not drawn) | – | 2 µM (active)
CC1C(c2ccccc2)N(C)C(c2ccccc2)CC1(O)c1ccccc1 (stereo not drawn) | -5.26% (inactive) | –
Cc1cc(C)n(-c2nc(Nc3ccccc3C(F)(F)F)nc(-n3nc(C)cc3C)n2)n1 | – | 11.2 µM (active)
Oc1ccc(N=Nc2nccs2)c(O)c1 | -6.18% (inactive) | –
NC(=O)OCC(COC(N)=O)c1ccccc1 | -6.16% (inactive) | –
O=C(/C(=C/c1ccc(Cl)cc1)c1nc2ccccc2[nH]1)c1cccs1 | – | 8.91 µM (active)
C=CC1(C)CC(=O)C2(O)C(C)(O1)C(OC(C)=O)C(O)C1C(C)(C)CCC(O)C12C (stereo not drawn) | 6.07% [at 0.188 µM] (inactive) | –
CCSc1nc2c(c(=O)n1Cc1ccccc1)SC(C)C2 (stereo not drawn) | -1.72% (inactive) | –

Structure (SMILES) | activity change, negative = inhibition | Potency
C=CCNC(=O)/C(C#N)=C/c1cn(-c2ccccc2)nc1-c1ccc(OC)c([N+](=O)[O-])c1 | -2.43% (inactive) | –
CN(Cc1cc(=O)[nH]c2ccccc12)C(=O)c1ccccc1 | -1.96% (inactive) | –
COc1ccc(C(=O)N(Cc2ccco2)Cc2cccs2)c(O)c1 | -4.04% (inactive) | –
O=C(Nc1cc(=O)[nH]c2nc(-c3ccc(Cl)cc3)nn12)c1ccccc1 | – | 3.98 µM (active)
COC(=O)/C(=C1/Oc2cc(C)oc(=O)c2S1)C(F)(F)F | -13.3% (inactive) | –
COc1cccc(C2c3c(ncn(CCN4CCOCC4)c3=N)Oc3ccc4ccccc4c32)c1 (stereo not drawn) | – | 2.51 µM (active) and 10 µM (active)
COc1ccc(N=C2S/C(=C\c3ccc(N4CCOCC4)o3)C(=O)N2CCc2c[nH]c3ccccc23)cc1 | – | 2.24 µM (active)
COc1cccc(C2C(C#N)=C(NC(=O)CCc3ccccc3)Oc3ccc4ccccc4c32)c1 (stereo not drawn) | -10.6% (inactive) | –
CCC(c1nnnn1C1CCCC1)N1CCN(c2ccccc2)CC1 (stereo not drawn) | -5.45% (inactive) | –
CN(C)c1ccc(N2CN=C3SCC(=O)N3C2)cc1 | 20.4% (inactive) | –
N=c1c2c(ncn1-c1ccccc1)Oc1ccc3ccccc3c1C2c1ccc2c(c1)CCO2 (stereo not drawn) | – | 1.12 µM (active)
COc1ccc(-c2cc(N)n(S(=O)(=O)c3c(F)c(F)c(F)c(F)c3F)n2)cc1OC | – | 7.08 µM (active)
O=C(N/N=C/c1ccc([N+](=O)[O-])o1)c1ccc(O)cc1 | -3.61% (inactive) | –
N=c1c2c(ccn1-c1ccccc1)Oc1ccc3ccccc3c1C2c1ccccc1 (stereo not drawn) | – | 2.51 µM (active)
O=C(Nc1ccc(Oc2c(F)c(F)c(F)c(F)c2F)cc1)OC1CCN2Cc3ccccc3N=C12 (stereo not drawn) | – | 11.2 µM (active)
CCC(=O)O[C@]1(C(=O)CCl)[C@@H](C)C[C@H]2[C@@H]3CCC4=CC(=O)C=C[C@]4(C)[C@@]3(F)[C@@H](O)C[C@@]21C | – | 11.2 µM (active)
C=CCn1c(SCCN2C(=O)c3ccccc3C2=O)nc2scc(-c3ccccc3)c2c1=O | -9.23% (inactive) | –
Cc1cccc(N2CCN(C(=O)c3ccc(CNc4c(N5CCC(C)CC5)c(=O)c4=O)cc3)CC2)c1C | -16.2% (inactive) | –
Cc1ccc(Cn2cc(SCC(=O)Nc3nccs3)c3ccccc32)cc1 | -8.92% (inactive) | –
